For eleven molecules, AC50 and outcome results are on record in PubChem BioAssay (EPA / NIEHS).

Molecules are shown by their SMILES. Several values for one entry are separate records, joined by “and”; a condition that tells them apart may be missing. Equal entries are not always repeated. Records with an inconclusive call do not appear. A structure can be active in one record and inactive in another. Activity calls are given as the source filed them. Rule for the calls, unless noted: active = hit-call score of the fitted dose curve at least 0.9, where 1 is the maximum; inconclusive = response in the unintended direction; inactive = score below 0.9.

The nature of experiment [1]: NVS_IC_rCaDHPRCh_L: NovaScreen (NVS) Ion Channel Assay for rat Calcium Channel, Type L, Dihydropyridine Site (CaDHPRCh_L) (AID 2283320). In a few lines:
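Radioligand binding to dihydropyridine site on rat cortical membranes, filter-based scintillation counting, 1 h after dosing. Screened in duplicate at 25 uM; actives rerun in concentration-response up to 50 uM. Loss of signal versus DMSO baseline.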

Experiment [2] concerns the target bovine Gamma-Aminobutyric Acid Type A Receptor BDZ, alpha 5 site (GABARa5), GABRA5 (gene 523515) (UniProt Q08E50). Nature of the experiment: NVS_LGIC_bGABARa5: NovaScreen (NVS) Ligand-Gated Ion Channel Assay for bovine Gamma-Aminobutyric Acid Type A Receptor BDZ, alpha 5 site (GABARa5) (AID 2283323). In short, it runs like this: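 Radioligand competitive displacement binding on bovine hippocampal membranes, read 1 hr after dosing by filter-based scintillation counting. Primary screen at 25 uM in duplicate; actives (e.g. ≥30% inhibition) then run in concentration-response up to 50 uM.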

The target in experiment [3] is human Peripheral-type Benzodiazepine Receptor (PBR), TSPO (gene 706) (UniProt P30536). Briefly: NVS_MP_hPBR: NovaScreen (NVS) Membrane Protein Assay for human Peripheral-type Benzodiazepine Receptor (PBR) (AID 2283331).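 Note: hits reduce radioligand binding relative to DMSO baseline.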 In short, it runs like this:
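Radioligand displacement on human colonic cell membranes, 1 h incubation; bound radioactivity by filtration and scintillation counting. Primary screen in duplicate at 25 uM single concentration, actives followed up in concentration series; loss of binding versus DMSO.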

For experiment [4], the target named is rat Peripheral-type Benzodiazepine Receptor (PBR), Tspo (gene 24230) (UniProt P16257). Nature of the experiment: NVS_MP_rPBR: NovaScreen (NVS) Membrane Protein Assay for rat Peripheral-type Benzodiazepine Receptor (PBR) (AID 2283335). In a few lines:
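Rat kidney membranes; radioligand binding with displacement, filter-based scintillation counting, 1 h incubation. Primary screen in duplicate at 25 uM, actives followed in concentration series; loss of binding vs DMSO.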

A short description of experiment [5]: NVS_IC_rCaBTZCHL: NovaScreen (NVS) Ion Channel Assay for Calcium Channel, Type L, Benzothiazepine Site (CaBTZCHL) (AID 2283337). In short, it runs like this:
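Radioligand displacement at the benzothiazepine site using rat cortical membranes; bound label measured by filtration and scintillation counting 1.5 h after dosing. Single-point 25 uM in duplicate, then concentration series; DMSO baseline.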

For experiment [6], the target named is rat Thyrotropin Releasing Hormone Receptor (TRH), Trhr (gene 25570) (UniProt Q01717). Briefly: NVS_GPCR_rTRH: NovaScreen (NVS) G Protein-Coupled Receptor Assay for rat Thyrotropin Releasing Hormone Receptor (TRH) (AID 2283329).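 Note: hit means lower bound tracer signal versus DMSO baseline.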 In a few lines:
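Competitive radioligand binding on rat forebrain membrane preparations, with filtration and scintillation readout after 4 h. Primary testing in duplicate at 25 uM; actives confirmed in concentration-response. DMSO defined baseline.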

Experiment [7] deals with rat Glutamate, AMPA Site (AMPA), Gria1 (gene 50592) (UniProt P19490). Nature of the experiment: NVS_LGIC_rAMPA: NovaScreen (NVS) Ligand-Gated Ion Channel Assay for rat Glutamate, AMPA Site (AMPA) (AID 2283324). In short, it runs like this:
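Rat forebrain membranes; radioligand binding read 1 h after dosing by filtration and scintillation counting. Duplicate single-point screen at 25 uM, then concentration-response to 50 uM for threshold hits (e.g. 30% inhibition); loss of signal vs DMSO.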

Experiment [8] addresses Voltage-gated inwardly rectifying potassium channel KCNH2 (Homo sapiens) (UniProt Q12809). Briefly: NVS_IC_hKhERGCh: NovaScreen (NVS) Ion Channel Assay for human Potassium Channel ERG (KhERGCh) (AID 2283333). In a few lines: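 Cell-free radioligand competition binding on hERG protein extracted from CHO cells, read by filter-based scintillation counting 0.75 h after dosing. Primary screen at 25 uM in duplicate, actives followed in concentration series. Signal loss fitted versus DMSO.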

In experiment [9] the target is rat Gamma-Aminobutyric Acid Type A Receptor, Non-Selective (GABAR-NonSelective), Gabra1 (gene 29705) (UniProt P62813). Briefly: NVS_LGIC_rGABAR_NonSelective: NovaScreen (NVS) Ligand-Gated Ion Channel Assay for rat Gamma-Aminobutyric Acid Type A Receptor, Non-Selective (GABAR-NonSelective) (AID 2283326). In a few lines:
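Radioligand displacement on rat whole-brain extract, 1 h, filter scintillation readout; signal loss fitted versus DMSO. Primary screen in duplicate at 25 uM; hits (e.g. ≥30% inhibition) retested in concentration-response up to 50 uM.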

In experiment [10] the target is rat Opioid Receptor, Non-selective Binding, Oprm1 (gene 25601) (UniProt P33535). Briefly: NVS_GPCR_rOpiate_NonSelective: NovaScreen (NVS) G Protein-Coupled Receptor Assay for rat Opioid Receptor, Non-selective Binding (AID 2283318). In short, it runs like this:
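Rat forebrain membranes, cell-free radioligand binding with filter-based scintillation counting, read 1.5 h after dosing. Primary screen in duplicate at 25 uM; actives retested in concentration series. Loss of signal versus DMSO baseline scored.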

Experiment [11] concerns the target Sodium channel protein type 1 subunit alpha (Rattus norvegicus) (UniProt P04774). Nature of the experiment: NVS_IC_rNaCh_site2: NovaScreen (NVS) Ion Channel Assay for rat Sodium Channel, Site 2 (NaCh) (AID 2283322).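 Note: hit means loss of radioligand binding signal relative to DMSO so AC50 marks displacement.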 In a few lines:
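Membranes: rat forebrain. Format: competitive radioligand displacement, filter separation, scintillation readout, 1 h exposure. Primary screen in duplicate at 25 uM; actives retested in concentration series.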

Experiment [12] has as its target rat Glutamate, NMDA Agonist Site (GluNMDA), Grin1 (gene 24408) (UniProt P35439). Nature of the experiment: NVS_LGIC_rGluNMDA_Agonist: NovaScreen (NVS) Ligand-Gated Ion Channel Assay for rat Glutamate, NMDA Agonist Site (GluNMDA) (AID 2283327). In short, it runs like this: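 Rat forebrain membranes, radioligand binding in the agonist-site protocol; 1 h after dosing; filter-based scintillation counting. Single-concentration duplicate screen at 25 uM, then concentration-response up to 50 uM for actives; gain-of-signal vs DMSO.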

In experiment [13] the target is human Androgen Receptor (AR), AR (gene 367) (UniProt P10275). Briefly: NVS_NR_hAR: NovaScreen (NVS) Nuclear Receptor Binding Assay for human Androgen Receptor (AR) (AID 2283332). In short, it runs like this:
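LnCAP cell-free extract; radioligand displacement read by scintillation counting after 20 h. Primary screen single concentration 25 uM in duplicate, actives then run as concentration series; loss-of-signal fitted relative to DMSO baseline.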

In experiment [14] the target is Glutamate receptor ionotropic, kainate 1 (Rattus norvegicus) (UniProt P22756). Briefly: NVS_IC_rKAR: NovaScreen (NVS) Ion Channel Assay for rat Kainic Acid Receptors (KAR) (AID 2283334; active = hit-call score of the fitted dose curve at least 0.9, where 1 is the maximum; inactive = score below 0.9). In a few lines:
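Radioligand displacement binding using rat forebrain membranes, 1 h incubation, filter-based scintillation counting. Screened in duplicate at 25 uM, with actives retested in concentration-response up to 50 uM; fitted against DMSO.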

Experiment [15] addresses bovine Gamma-Aminobutyric Acid Type A Receptor Agonist (GABAR Agonist), GABRA1 (gene 780973) (UniProt P08219). Briefly: NVS_LGIC_bGABAR_Agonist: NovaScreen (NVS) Ligand-Gated Ion Channel Assay for bovine Gamma-Aminobutyric Acid Type A Receptor Agonist (GABAR Agonist) (AID 2283338). In a few lines: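 Radioligand binding to bovine cerebellar membranes in agonist format, read by filter-based scintillation counting after 1 h. Primary screen in duplicate at 25 uM, with actives followed in concentration series. Gain of signal versus DMSO.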

Experiment [16] relates to NCBI gene 24521. Briefly: NVS_IC_rKATPCh: NovaScreen (NVS) Ion Channel Assay for rat Potassium Channel, ATP-Sensitive (KATPCh) (AID 2283319). In short, it runs like this: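 Rat cortical membranes; radioligand binding at ATP-sensitive K channel site, filter-based scintillation counting 2 h after dosing. Single-point duplicate screen at 25 uM, hits rerun in concentration-response up to 50 uM; loss of signal versus DMSO.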

Experiment [17] addresses rat Oxytocin Receptor (OXT), Oxtr (gene 25342) (UniProt P70536). Briefly: NVS_GPCR_rOXT: NovaScreen (NVS) G Protein-Coupled Receptor Assay for rat Oxytocin Receptor (OXT) (AID 2283330). In short, it runs like this:
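Radioligand displacement on rat uterine membranes, 1 h incubation, filter-based scintillation counting. Chemicals were screened in duplicate at 25 uM, and those passing threshold were retested in concentration-response up to 50 uM. Loss of binding was fitted versus DMSO.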

Chain of rat Peripheral-type Benzodiazepine Receptor (PBR), Tspo (gene 24230) (P16257 whole entry, looked up): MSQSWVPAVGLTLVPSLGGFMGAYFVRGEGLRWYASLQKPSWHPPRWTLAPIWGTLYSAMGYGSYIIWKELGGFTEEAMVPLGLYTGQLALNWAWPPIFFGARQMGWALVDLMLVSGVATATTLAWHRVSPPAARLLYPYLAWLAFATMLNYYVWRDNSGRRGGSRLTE
Chain of bovine Gamma-Aminobutyric Acid Type A Receptor BDZ, alpha 5 site (GABARa5), GABRA5 (gene 523515) (Q08E50 whole entry, looked up): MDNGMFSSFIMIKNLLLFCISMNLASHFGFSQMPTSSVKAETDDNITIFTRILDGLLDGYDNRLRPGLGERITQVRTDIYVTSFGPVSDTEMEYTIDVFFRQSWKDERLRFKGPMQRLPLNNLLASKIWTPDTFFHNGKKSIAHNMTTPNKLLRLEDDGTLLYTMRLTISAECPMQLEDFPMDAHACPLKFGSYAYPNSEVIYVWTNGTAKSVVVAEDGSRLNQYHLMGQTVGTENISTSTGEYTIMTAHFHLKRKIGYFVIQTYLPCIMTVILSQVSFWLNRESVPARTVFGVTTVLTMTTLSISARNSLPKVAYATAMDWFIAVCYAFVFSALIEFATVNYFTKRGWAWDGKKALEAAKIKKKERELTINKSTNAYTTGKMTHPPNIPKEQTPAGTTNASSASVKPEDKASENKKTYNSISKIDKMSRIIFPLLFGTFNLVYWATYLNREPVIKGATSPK
Chain of human Peripheral-type Benzodiazepine Receptor (PBR), TSPO (gene 706) (P30536 whole entry, looked up): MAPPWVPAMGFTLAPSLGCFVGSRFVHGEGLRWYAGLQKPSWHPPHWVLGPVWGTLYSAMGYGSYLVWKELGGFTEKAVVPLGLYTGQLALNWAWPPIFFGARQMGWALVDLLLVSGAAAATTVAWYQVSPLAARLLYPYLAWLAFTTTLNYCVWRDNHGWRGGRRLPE
Chain of human Androgen Receptor (AR), AR (gene 367) (P10275 whole entry, looked up): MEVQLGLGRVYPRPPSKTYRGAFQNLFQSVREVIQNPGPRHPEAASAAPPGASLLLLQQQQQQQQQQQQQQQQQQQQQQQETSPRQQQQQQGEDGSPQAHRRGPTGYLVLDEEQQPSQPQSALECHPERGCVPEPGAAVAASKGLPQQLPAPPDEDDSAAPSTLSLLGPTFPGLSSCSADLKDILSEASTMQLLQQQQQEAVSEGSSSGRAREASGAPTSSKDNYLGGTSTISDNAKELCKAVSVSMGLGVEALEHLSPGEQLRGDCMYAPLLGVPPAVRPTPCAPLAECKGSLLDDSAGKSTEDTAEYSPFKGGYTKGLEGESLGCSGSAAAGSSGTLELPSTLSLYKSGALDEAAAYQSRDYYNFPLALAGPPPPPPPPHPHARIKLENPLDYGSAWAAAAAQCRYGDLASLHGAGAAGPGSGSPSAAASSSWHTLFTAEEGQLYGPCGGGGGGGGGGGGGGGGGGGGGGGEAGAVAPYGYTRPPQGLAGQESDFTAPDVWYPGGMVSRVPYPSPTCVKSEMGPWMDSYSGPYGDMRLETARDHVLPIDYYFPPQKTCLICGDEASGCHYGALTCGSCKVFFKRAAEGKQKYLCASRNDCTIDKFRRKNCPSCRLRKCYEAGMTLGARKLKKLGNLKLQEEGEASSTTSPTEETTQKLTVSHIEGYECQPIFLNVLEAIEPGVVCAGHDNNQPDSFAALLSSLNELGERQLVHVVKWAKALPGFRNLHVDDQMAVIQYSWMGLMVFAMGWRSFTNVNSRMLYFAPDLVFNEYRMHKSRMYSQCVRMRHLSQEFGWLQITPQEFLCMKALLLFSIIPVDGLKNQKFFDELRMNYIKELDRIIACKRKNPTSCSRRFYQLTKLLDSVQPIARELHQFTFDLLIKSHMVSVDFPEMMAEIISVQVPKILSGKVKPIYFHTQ
Chain of Voltage-gated inwardly rectifying potassium channel KCNH2 (Homo sapiens) (Q12809 whole entry, looked up): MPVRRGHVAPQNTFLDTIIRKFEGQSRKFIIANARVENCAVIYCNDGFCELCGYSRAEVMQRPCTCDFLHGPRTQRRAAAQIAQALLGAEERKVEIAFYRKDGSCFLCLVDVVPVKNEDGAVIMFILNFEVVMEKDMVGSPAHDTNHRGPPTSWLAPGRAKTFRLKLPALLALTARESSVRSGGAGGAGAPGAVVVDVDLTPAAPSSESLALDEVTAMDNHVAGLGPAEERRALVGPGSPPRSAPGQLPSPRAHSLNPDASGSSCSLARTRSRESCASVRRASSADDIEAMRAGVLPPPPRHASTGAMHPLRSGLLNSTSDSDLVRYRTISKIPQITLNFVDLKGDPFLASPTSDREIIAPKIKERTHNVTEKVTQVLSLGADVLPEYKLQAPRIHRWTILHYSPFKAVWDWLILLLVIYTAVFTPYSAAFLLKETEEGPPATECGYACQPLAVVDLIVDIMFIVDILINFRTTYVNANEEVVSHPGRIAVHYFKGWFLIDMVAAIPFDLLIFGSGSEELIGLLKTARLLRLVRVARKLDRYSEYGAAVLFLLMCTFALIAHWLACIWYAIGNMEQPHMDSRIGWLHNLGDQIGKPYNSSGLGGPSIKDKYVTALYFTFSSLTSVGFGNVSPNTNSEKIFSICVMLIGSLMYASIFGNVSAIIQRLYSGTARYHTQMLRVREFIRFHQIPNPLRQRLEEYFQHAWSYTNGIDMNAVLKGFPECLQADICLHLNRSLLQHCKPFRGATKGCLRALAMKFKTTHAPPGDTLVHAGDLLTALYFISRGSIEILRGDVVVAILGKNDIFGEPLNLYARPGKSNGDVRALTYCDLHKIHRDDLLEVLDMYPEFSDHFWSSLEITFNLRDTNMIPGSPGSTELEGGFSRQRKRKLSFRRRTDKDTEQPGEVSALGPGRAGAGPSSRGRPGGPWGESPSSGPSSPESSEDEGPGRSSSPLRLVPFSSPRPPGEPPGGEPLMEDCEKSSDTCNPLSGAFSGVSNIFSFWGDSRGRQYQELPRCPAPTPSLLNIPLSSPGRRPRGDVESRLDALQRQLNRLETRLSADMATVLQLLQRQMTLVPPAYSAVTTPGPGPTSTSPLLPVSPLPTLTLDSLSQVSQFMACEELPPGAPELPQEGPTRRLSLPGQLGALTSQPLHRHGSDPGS
Chain of rat Opioid Receptor, Non-selective Binding, Oprm1 (gene 25601) (P33535 whole entry, looked up): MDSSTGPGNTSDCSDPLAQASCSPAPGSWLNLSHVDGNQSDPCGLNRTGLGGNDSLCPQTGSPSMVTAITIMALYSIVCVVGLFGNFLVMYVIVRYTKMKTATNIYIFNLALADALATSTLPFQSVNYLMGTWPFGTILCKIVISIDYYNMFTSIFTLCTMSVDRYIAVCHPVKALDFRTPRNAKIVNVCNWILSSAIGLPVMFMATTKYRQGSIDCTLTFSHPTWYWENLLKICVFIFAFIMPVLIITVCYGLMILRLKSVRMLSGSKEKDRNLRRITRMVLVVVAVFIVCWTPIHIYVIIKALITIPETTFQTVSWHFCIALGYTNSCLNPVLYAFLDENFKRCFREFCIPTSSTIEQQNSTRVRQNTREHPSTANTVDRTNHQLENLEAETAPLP
Chain of rat Glutamate, AMPA Site (AMPA), Gria1 (gene 50592) (P19490 whole entry, looked up): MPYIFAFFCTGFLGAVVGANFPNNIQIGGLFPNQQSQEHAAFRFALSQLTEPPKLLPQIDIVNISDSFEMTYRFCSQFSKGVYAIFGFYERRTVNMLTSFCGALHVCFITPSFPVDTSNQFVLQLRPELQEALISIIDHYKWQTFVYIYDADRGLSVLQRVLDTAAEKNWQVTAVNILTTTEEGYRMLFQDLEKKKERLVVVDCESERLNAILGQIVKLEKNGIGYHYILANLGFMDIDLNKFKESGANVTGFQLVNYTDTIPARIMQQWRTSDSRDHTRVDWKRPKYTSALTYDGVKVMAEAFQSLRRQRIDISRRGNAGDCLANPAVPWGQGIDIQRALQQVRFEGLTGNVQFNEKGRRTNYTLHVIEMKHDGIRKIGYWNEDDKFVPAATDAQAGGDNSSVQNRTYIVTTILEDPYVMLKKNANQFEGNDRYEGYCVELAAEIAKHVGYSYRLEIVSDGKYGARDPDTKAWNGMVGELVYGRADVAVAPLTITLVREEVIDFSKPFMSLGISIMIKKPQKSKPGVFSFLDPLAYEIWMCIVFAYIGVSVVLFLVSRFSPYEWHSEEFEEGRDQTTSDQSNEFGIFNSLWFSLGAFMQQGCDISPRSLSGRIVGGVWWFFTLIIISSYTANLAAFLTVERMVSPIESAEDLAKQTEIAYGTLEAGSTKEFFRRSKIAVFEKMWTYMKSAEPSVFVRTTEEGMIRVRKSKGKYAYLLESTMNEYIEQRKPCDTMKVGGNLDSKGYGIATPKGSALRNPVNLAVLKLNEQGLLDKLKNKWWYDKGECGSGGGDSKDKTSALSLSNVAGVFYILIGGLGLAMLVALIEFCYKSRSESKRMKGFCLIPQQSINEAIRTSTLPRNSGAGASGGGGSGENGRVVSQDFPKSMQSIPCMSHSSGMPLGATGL
Chain of rat Gamma-Aminobutyric Acid Type A Receptor, Non-Selective (GABAR-NonSelective), Gabra1 (gene 29705) (P62813 whole entry, looked up): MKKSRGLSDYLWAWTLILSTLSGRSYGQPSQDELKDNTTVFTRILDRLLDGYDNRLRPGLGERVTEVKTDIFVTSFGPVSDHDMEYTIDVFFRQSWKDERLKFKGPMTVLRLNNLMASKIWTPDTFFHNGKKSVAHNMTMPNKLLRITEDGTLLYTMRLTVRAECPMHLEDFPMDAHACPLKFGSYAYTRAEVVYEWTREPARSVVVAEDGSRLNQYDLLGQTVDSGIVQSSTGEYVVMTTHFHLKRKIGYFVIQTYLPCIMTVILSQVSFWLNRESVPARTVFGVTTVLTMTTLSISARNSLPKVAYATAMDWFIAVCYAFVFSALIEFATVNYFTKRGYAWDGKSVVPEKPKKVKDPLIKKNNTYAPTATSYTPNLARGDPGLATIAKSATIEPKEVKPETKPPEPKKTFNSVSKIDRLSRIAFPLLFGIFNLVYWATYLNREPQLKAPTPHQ

As a reminder, the AC50 is the concentration giving half of the maximal activity seen. For `CC[C@H](C)[C@H]1O[C@]2(C=C[C@@H]1C)C[C@@H]1C[C@@H](C/C=C(\C)[C@@H](O[C@H]3C[C@H](OC)[C@@H](O[C@H]4C[C@H](OC)[C@@H](O)[C@H](C)O4)[C@H](C)O3)[C@@H](C)/C=C/C=C3\CO[C@@H]4[C@H](O)C(C)=C[C@@H](C(=O)O1)[C@]34O)O2` (tested in a mixture with another compound), the AC50 in experiment [1] was 4.89 µM (active); in experiment [2], 8.26 µM (active); in [3] it was 363 nM (active); in [5] it was 15.5 µM (active). For the same molecule, the result in experiment [4] was inactive.

For `CN1CSC(=S)N(C)C1`, in experiment [6], the molecule was classed as inactive.

With `Cc1cc(C)nc(NC(=O)NS(=O)(=O)c2ccccc2C(=O)OC2COC2)n1`, the result in experiment [7] and in experiment [8] was inactive.

`CCS(=O)(=O)c1cccnc1S(=O)(=O)NC(=O)Nc1nc(OC)cc(OC)n1`: in experiment [9], the molecule was classed as inactive.

Take `Oc1ccc(Cl)cc1Cc1ccccc1`: the call in [10], in experiment [11], in experiment [12], in [14], in [4] and in experiment [15] was inactive. In addition, the AC50 in [1] is 30.2 µM (active) [middle of 7 runs]; in [11], 10.9 µM (active); in [3], 17.1 µM (active) [middle of 7 runs]; in [13] it was 7.84 µM (active) [middle of 6 runs]; in [4], 11 µM (active) and 9.89 µM (active) and 8.7 µM (active).

With `CCOC1Oc2ccc(OS(C)(=O)=O)cc2C1(C)C` (centres undefined), in experiment [16], the result was inactive.

For `CCC(C)Nc1c([N+](=O)[O-])cc(C(C)(C)C)cc1[N+](=O)[O-]` (centres undefined), the call in experiment [12] was inactive.

Consider `O=C(Nc1ccccc1)Nc1cnns1`, for which the AC50 in [2] is 7.77 µM (active). In addition, the molecule was classed as inactive in experiment [7] and in experiment [17].

On to `C#CCN1C(=O)COc2cc(F)c(N3C(=O)C4=C(CCCC4)C3=O)cc21`, for which the molecule was called inactive in experiment [6].

With `CNC(=O)/C=C(\C)OP(=O)(OC)OC`, the molecule was called inactive in experiment [2].

As for `CCCN(CCOc1c(Cl)cc(Cl)cc1Cl)C(=O)n1ccnc1`, the AC50 was 14.8 µM (active) in [10]; 14.3 µM (active) in [11]; 2590 nM (active) in experiment [3]; 8.01 µM (active) in experiment [8]; 53.9 nM (active) in [4]. The result in experiment [1] and in [9] was inactive.
